Shiga toxin inh: blocks Shiga toxin action in Vero cells. Vero cells, Shiga toxin protein synthesis inhibition reporter. inhibition, % at 38.7 µM. 290,000 compounds, 9.2% hits; in the data active = inhibition mostly above about 28%, no sharp cut-off; inactive = mostly below about 43%; note: 0% is about no effect
SARS PLP yeast: SARS-CoV PLP inhibition in yeast | S. cerevisiae expressing SARS-CoV PLpro, growth rescue | Potency, µM (top dose mostly 32.9 µM), for the others: top-dose activity, positive = growth rescue, hits mostly activators | 330,000 compounds, 0.19% hits | AID 485353; calls by dose curve; note: potency is the fitted concentration of half-maximal effect; 0% is about no effect; nearly all actives have a fitted effect of over 55% in size
NS1 inh: inhibitors of influenza NS1 protein function | Potency, µM (series often up to 46.1 µM), inactives show top-dose activity, positive = more growth | 270,000 compounds, 0.4% hits; calls by dose curve; note: potency is the fitted concentration of half-maximal effect; actives are rising curves; nearly all actives have a fitted effect of over 50% in size
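S. cerevisiae expressing influenza A NS1, grown in glucose, washed, then diluted 1:100 into pH 6.0 -URA galactose medium with 23 nl compound. Growth recovery read as OD600; NS1-free strain serves as control.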
Pf growth 96h: P. falciparum growth inhibition at 96 hour, primary screen for plastid delayed-death inhibitors. Potency, µM (titrated, usually from 28.7 µM), for inactives: at the highest dose activity change, negative = inhibition, actives largely listed as inhibitors. 320,000 compounds, 6.9% hits. P. falciparum luciferase reporter growth, 96 h; note: potency is the fitted concentration of half-maximal effect; % is set by controls: 0 for no effect and ±100 for the full control effect
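Infected RBCs, 2% Hct / 0.05% parasitemia final; luciferase-reporter P. falciparum; cpd 96 h, 37 C, 5% CO2; luciferase detection reagent; luminescence.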
Pf growth 48h: P. falciparum growth inhibition at 48 hours (one generation); AID 504832; 310,000 compounds, 5.9% hits; P. falciparum luciferase growth in erythrocytes, 48 h; Potency, µM (series often up to 28.7 µM), without a hit: top-dose activity change, negative = inhibition, actives largely listed as inhibitors; note: potency is the fitted concentration of half-maximal effect; % is set by controls: 0 for no effect and ±100 for the full control effect
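Here the parasites carry a stable luciferase gene and grow inside erythrocytes in Albumax-based RPMI medium with compound for one erythrocytic cycle. Activity is scored as loss of luminescent signal.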
Cycloheximide cs: counter-screen for Shiga toxin inhibitors: cycloheximide protein synthesis inhibition | max response, % | cell reporter, cycloheximide protein synthesis inhibition counterscreen | 300,000 compounds, 12% hits | AID 2314; in the data active = max response mostly above about 13%, no sharp cut-off; inactive = mostly below about 14%; note: read at 38.3 µM for the half of the compounds with a filed dose; 0% is about no effect
The depositor's hits bear a star; i = inactive; ? = inconclusive; nt = no result shown; + = active, no number. Rows were chosen to be rich in hits. Some 21% of all compounds tested hit in one or more screens of this group. Unless noted, calls come from the whole dose curve; as a rule, active = well fitted inhibition curve with a large enough effect; inconclusive = small, poorly fitted or top-dose-only effect, or another doubt; inactive = no such curve, though single readings can be large or run the other way.

SMILES	Shiga toxin inh	SARS PLP yeast	NS1 inh	Pf growth 96h	Pf growth 48h	Cycloheximide cs
Cn1c(SC2CCCCC2=O)nnc1-c1ccncc1 (stereo not drawn)	-24	2%	10%	-6%	-15%	7
CC1(C)CC(=O)C2=C(C1)N(c1ccccc1)C(N)=C(C#N)C2c1cccnc1 (stereo not drawn)	-16	-9%	-8%	13µM*	?	1
CCC1CCCCN1C(=S)Nc1ccc(OC(F)F)cc1 (stereo not drawn)	12	10%	15%	64%	8%	6
COc1cc(/C=C2\NC(=S)NC2=O)ccc1OCc1cccc(C(=O)O)c1	102*	0%	14%	35%	136%	79*
COC(=O)c1ccc(C(=O)OC)c(NC(=O)CN(C)Cc2ccc(Cl)c(Cl)c2)c1	-7	-19%	0%	?	10µM*	-3
CCCCOc1ccc(/C=C/C(=O)NC2=Nc3ccccc3NC(C)=C2C(=O)OCC)cc1OC	19	2%	nt	10µM*	?	15
CN(C(=O)c1ccccc1C(=O)OCC(=O)Nc1ccc(OC(F)F)cc1)c1ccccc1	nt	-8%	nt	?	?	nt
Cc1csc(=O)n1CC(=O)OCC(=O)Nc1cc(Cl)ccc1[N+](=O)[O-]	-2	-2%	-10%	-18%	-4%	0
O=C(NCCc1ccc(Cl)cc1)Nc1ccc(F)cc1	50	-2%	-13%	-1%	15µM*	29*
Cc1ccc(SCC(=O)OCC(=O)N(CC(C)C)c2c(N)n(Cc3ccccc3)c(=O)[nH]c2=O)cc1C	nt	-2%	nt	11%	-14%	nt
Cc1cc(C)n(-c2nc(NCCO)c3c4c(sc3n2)CCCC4)n1	26	-10%	-97%	-8%	?	24*
C=C1c2ccccc2NC(=O)N1c1ccc(OC)cc1	36	-1%	2%	16%	8%	12*
COCCN(CCOC)C(=O)CCn1c(=O)oc2ccccc21	2	-8%	2%	1.2µM*	-11%	-1
CN(CCc1cn[nH]c1)C(=O)C1CCC(=O)N(CC2CCCCC2)C1 (stereo not drawn)	-8	6%	13%	39%	-17%	-3
CO[C@H]1[C@H](O)[C@H](O[C@@H]2[C@H](Oc3cccc4c(O)c5c(=O)oc6ccc(C)c7c(=O)oc(c34)c5c67)O[C@@H](C)[C@H](O)[C@H]2O)O[C@@H](C)[C@@H]1O	nt	nt	-5%	nt	nt	nt
COC(=O)C(Cc1ccc(O)cc1)NC(=O)CCc1nc2ccccc2s1 (stereo not drawn)	-5	5%	6%	?	0%	-7
CCCC(=O)N1CCN(c2nc3ccc(Br)cc3s2)CC1	46*	-10%	-16%	-9%	22%	44*
O=C(CSc1ccc(-c2cccc([N+](=O)[O-])c2)nn1)NCc1ccccc1	-5	-9%	nt	0%	8%	-2
COc1ccc(S(=O)(=O)N2CCC(C(=O)NCC3CCCO3)CC2)cc1C (stereo not drawn)	-5	9%	8%	33%	13%	-2
CN1CCN(/N=C/c2ccc(OCc3ccccc3)cc2)CC1	107*	-1%	-46%	37%	50%	65*
O=C(Nc1cccc2ccccc12)c1ccccc1	96*	-1%	6%	94%	96%	42*
CC(=O)Nc1ccc(S(=O)(=O)Nc2nccs2)cc1	-2	2%	?	?	-1%	-3
Cc1c(C=O)c2ccccc2n1Cc1ccc(F)cc1	-2	0%	-9%	21%	?	-3
COc1ccc(N2C(=NC(=O)C3CCCCC3)SC3CS(=O)(=O)CC32)cc1OC (stereo not drawn)	-2	1%	-8%	16%	5%	-1
COc1ccc(OC)c(S(=O)(=O)Nc2c(NC3CCCCC3)c3ccccc3oc2=O)c1	-5	6%	8%	-22%	?	-11
SMILES	Shiga toxin inh	SARS PLP yeast	NS1 inh	Pf growth 96h	Pf growth 48h	Cycloheximide cs
CCOc1ccc(CCNC(=O)CCNC(=O)c2ccco2)cc1OCC	-20	-2%	2%	-19%	11%	-3
COc1ccc([N+](=O)[O-])cc1C(=O)C(=O)c1ccccc1	-7	6%	4%	-24%	10%	-2
Cc1ccc(NC(=O)CSc2ccccc2NC(=O)c2ccccc2Cl)cc1Cl	26	-9%	-4%	-2%	?	18*
Cc1occc1C(=O)Nc1cccc2ccccc12	67*	-85%	-99%	-8%	i	56*
Cc1nc(NC(=O)COC(=O)C2CC2C)c(Cl)cc1Cl (stereo not drawn)	nt	-6%	nt	nt	nt	nt
COc1ccccc1CCC(=O)N(C)C1CCCN(Cc2ccccc2F)C1 (stereo not drawn)	7	4%	1%	10µM*	-2%	0
O=C(O)c1cnn(-c2ccccc2)c1-c1ccccc1	-9	9%	12%	nt	3%	1
CC(C)CC1NC(=O)N(Cc2cc(=O)n3ccsc3n2)C1=O (stereo not drawn)	-20	0%	8%	?	-8%	-9
Cc1ccc(NC2CCCN(C(=O)c3cnsn3)C2)cc1C (stereo not drawn)	2	1%	-11%	0%	5%	7
C/C(=N\NC(=O)c1nnn(-c2nonc2N)c1-c1ccc2c(c1)OCO2)c1cccs1	14	1%	3%	12µM*	?	11
CCOc1ccccc1NC(=O)CCn1c(=O)oc2ccccc21	-7	2%	-16%	6.6µM*	13%	-2
Cc1ccccc1CC1CCN(CCCNC(=O)Nc2ccccc2)CC1	-5	-2%	-1%	9%	7%	1
c1ccc(-c2noc(CC3CCCCC3)n2)nc1	82*	0%	-5%	1%	89%	50*
Cc1nc2ccccc2c2c1C(=O)NC2=O	1	-1%	-1%	32%	21%	-2
CCn1c(=O)n(C2=C(CO)CN(CC3CCCCCCC3)CC2)c2ccccc21	-7	nt	nt	nt	nt	-9
Cc1c(O)nc2ccccn2c1=O	19	0%	0%	73%	0%	-3
CCOc1ccc(-c2c(C)n(-c3ccc(OCC)cc3)c3[n+]2CCCCC3)cc1	-10	-1%	-58%	?	0.41µM*	5
CCN(CC(=O)Nc1ccc2c(c1)OCCO2)Cc1cc(=O)oc2c(C)c(C)ccc12	-4	6%	-74%	1%	?	9.1*
C[N+]1=C(/C=C/Nc2ccccc2Cl)C(C)(C)c2ccccc21	-8	-7%	-8%	?	12µM*	-4
O=C(N/N=C/c1ccc(OC(=O)c2ccco2)cc1)c1ccccn1	39*	-1%	-23%	?	153%	27*
COc1ccc(-c2nnc(SCc3ccccc3)n2N)cc1	61*	2%	1%	52%	8%	44*
N#Cc1c2n(c3c(N)ncnc13)CCCCC2	13	0%	4%	3%	3%	-1
Nc1ccc(-c2nc3ccc(-c4nc5ccc(N)cc5[nH]4)cc3[nH]2)cc1	-7	nt	-18%	nt	nt	0
c1ccc(-c2cnnc(SCc3cn4cccnc4n3)n2)cc1	31	-6%	-34%	9.3µM*	10µM*	1

Screens: PubChem BioAssay, National Center for Advancing Translational Sciences (NCATS)
